Source: PubChem BioAssay (EPA / NIEHS)
Several values for one entry are separate records, joined by “and”; a condition that tells them apart may be missing. Identical values can stand only once. Results filed as inconclusive are left out. Some structures have more than one record in an assay (separate samples or runs), and their calls can disagree. Activity calls are given as the source filed them. The calls were made as follows, unless noted: active = hit-call score of the fitted dose curve at least 0.9, where 1 is the maximum; inactive = score below 0.9.

Columns and labels:
[1] = TAMU_HCS_1.5hr_SingleDonor1434_Cytotoxicity: Cytotoxicity Assessment using High-content Screening (HCS) Fluorescent Imaging for the Texas A&M University (TAMU) 1.5-hr Human Induced Pluripotent Stem Cell (iPSC)-derived Cardiotoxicity Assay (AID 2284234; active = hit-call score of the fitted dose curve at least 0.9, where 1 is the maximum)
Outline: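 Nuclear counts from Hoechst 33342 imaging define cytotoxicity here, with EC10 (10% cell-count loss relative to DMSO) as point of departure. iPSC cardiomyocytes received 0.2-100 uM test chemical in 0.5% DMSO for 1.5 h at 37 C.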

[2] = CCTE_Mundy_HCI_hNP1_Casp3_7: CCTE's Caspase-Glo 3/7 Assay in human neuroprogenitor cells for Apoptosis, Mundy Lab (AID 2284240)
Outline: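 Luminescent caspase-3/7 readout, 26.5 h post-dose, in human neural progenitor cells from WA09 embryonic stem cells. Cells grew 40–44 h at 37 °C, 5% CO2 before chemical addition. Activity analysed as signal increase over DMSO baseline.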

[3] = CCTE_Mundy_HCI_hNP1_CellTiter: CCTE's Cell Titer-Glo 2 Assay in human neuroprogenitor cells for Viability, Mundy Lab (AID 2284241; active = hit-call score of the fitted dose curve at least 0.9, where 1 is the maximum;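 as to AC50: a hit is a drop in ATP luminescence versus DMSO meaning reduced viability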)
Outline: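 Viability read as luminescent ATP content (CellTiter-Glo, 30 min room temperature) twenty-four hours after dosing, relative to DMSO. Cells: WA09-derived hNP1 neuroprogenitors on poly-L-ornithine/laminin, plated 40 to 44 hours before chemical.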

[4] = read-out: Monokine induced gamma interferon (MIG), CXCL9 (gene 4283); test: BSK_KF3CT_MIG: BioMAP Diversity Plus: KF3CT Assay for Monokine induced gamma interferon (MIG) Biomarker Activity (AID 2284248); settings: primary human keratinocytes with fibroblasts
Outline: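 KF3CT system: keratinocyte/fibroblast co-culture, 24 h post-dose, MIG by ELISA; activity vs DMSO, positive fitting direction.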

[5] = read-out: Vascular cell adhesion molecule 1 (VCAM1), VCAM1 (gene 7412); test: BSK_BF4T_VCAM1: BioMAP Diversity Plus: BF4T Assay for Vascular cell adhesion molecule 1 (VCAM1) Biomarker Activity (AID 2284249); settings: primary human bronchial epithelial cells with fibroblasts
Outline: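 Cell-surface VCAM-1 quantified by ELISA after 24 h chemical exposure of human bronchial epithelial/dermal fibroblast co-cultures, with SRB staining in parallel wells for cytotoxicity; DMSO baseline, positive-direction fitting.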

[6] = read-out: Collagen I, COL1A1 (gene 1277); test: BSK_hDFCGF_CollagenI: BioMAP Diversity Plus: hDFCGF Assay for Collagen I Biomarker Activity (AID 2284250); settings: primary human foreskin fibroblasts
Outline: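 Readout: Collagen I by ELISA after 24 h compound treatment of primary human foreskin fibroblasts. Endpoint analysed for increases relative to DMSO; total protein by SRB in parallel wells flagged cytotoxicity.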

[7] = read-out: Interferon-inducible T-cell alpha chemoattractant (ITAC), CXCL11 (gene 6373); test: BSK_hDFCGF_ITAC: BioMAP Diversity Plus: hDFCGF Assay for Interferon-inducible T-cell alpha chemoattractant (ITAC) Biomarker Activity (AID 2284251); settings: primary human foreskin fibroblasts
Outline: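 Measured by ELISA, the chemokine level serves as the endpoint in human skin fibroblast primary cultures 24 h after compound addition. Increases relative to DMSO-treated wells define activity.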

[8] = read-out: Interleukin 17A (IL17A), IL17A (gene 3605); test: BSK_BT_xIL17A: BioMAP Diversity Plus: BT Assay for Interleukin 17A (IL17A) Biomarker Activity (AID 2284229); settings: primary human B cells with PBMC
Outline: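 Secreted IL-17A was the measured endpoint, read by Luminex xMAP multiplex in supernatants of a human B cell/PBMC co-culture harvested 24 h after chemical dosing. Signal increase relative to DMSO defined activity.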

[9] = read-out: Tumor necrosis factor (Homo sapiens) (UniProt P01375); test: BSK_BT_xTNFa: BioMAP Diversity Plus: BT Assay for Tumor necrosis factor alpha (TNF-alpha) Biomarker Activity (AID 2284230); settings: primary human B cells with PBMC
Outline: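 Compounds were added to a B cell plus PBMC co-culture, and after 24 h secreted TNF-alpha was quantified with Luminex xMAP technology, with responses fitted upward from the DMSO control.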

[10] = read-out: Vascular cell adhesion molecule 1 (VCAM1), VCAM1 (gene 7412); test: BSK_MyoF_VCAM1: BioMAP Diversity Plus: MyoF Assay for Vascular cell adhesion molecule 1 (VCAM1) Biomarker Activity (AID 2284231); settings: primary human lung fibroblasts
Outline: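 ELISA read-out of VCAM-1 on human lung fibroblasts 24 h after chemical treatment, with positive-direction curve fitting relative to DMSO controls. Parallel cultures were stained with sulforhodamine B for total protein to flag overt cytotoxicity.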

[11] = read-out: Interleukin 17F (IL17F), IL17F (gene 112744); test: BSK_BT_xIL17F: BioMAP Diversity Plus: BT Assay for Interleukin 17F (IL17F) Biomarker Activity (AID 2284243); settings: primary human B cells with PBMC
Outline: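 Compound was added to co-cultures of human B cells and PBMC. After 24 hours, IL-17F released into the medium was measured with LumineX xMAP technology. Responses were then fitted upward relative to DMSO.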

[12] = read-out: Actin alpha 1 (ACTA1), ACTA1 (gene 58); test: BSK_MyoF_ACTA1: BioMAP Diversity Plus: MyoF Assay for Actin alpha 1 (ACTA1) Biomarker Activity (AID 2284244); settings: primary human lung fibroblasts
Outline: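 MyoF fibroblast system (human lung); a-SMA quantified via ELISA at 24 h; DMSO-normalised, gain-of-signal endpoint.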

[13] = read-out: Basic fibroblast growth factor (bFGF), FGF2 (gene 2247); test: BSK_MyoF_bFGF: BioMAP Diversity Plus: MyoF Assay for Basic fibroblast growth factor (bFGF) Biomarker Activity (AID 2284246); settings: primary human lung fibroblasts
Outline: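 Fibroblasts from human lung, 24 h dosing. bFGF by ELISA; gain of signal over DMSO.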

[14] = read-out: Collagen IV, COL4A1 (gene 1282); test: BSK_MyoF_CollagenIV: BioMAP Diversity Plus: MyoF Assay for Collagen IV Biomarker Activity (AID 2284247); settings: primary human lung fibroblasts
Outline: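 Lung fibroblasts (human primary) treated with chemicals were assayed after 24 h for Collagen IV using an ELISA, with DMSO serving as negative control and baseline for a positive-direction fit.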

[15] = UKN2_HCS_IMR90_cell_viability: Viability Assessment in the University of Konstanz (UKN) Leist Lab Neural Crest Cell Migration Assay in human induced IMR90 Pluripotent Stem Cells (UKN2) (AID 2284233);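 also: cells exposed to compound for 24 h after a 24 h migration phase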
Outline: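 Viability read as calcein-AM fluorescence by high-content imaging, Hoechst co-stain, 30 min. Human iPSC (IMR90) neural crest cells had migrated 24 h into stopper-defined gaps before 24 h chemical exposure. Fitted bidirectionally relative to DMSO.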

[16] = CCTE_Mundy_HCI_Cortical_NOG_NeuronCount: CCTE's Neurite Outgrowth Assay in rat cortical cells for Neuron Count, Mundy Lab (AID 2284236; active = hit-call score of the fitted dose curve at least 0.9, where 1 is the maximum;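 also: neurons counted by imaging betaIII-tubulin and Hoechst stained cortical cells; cells exposed to compound for about 48 hours before fixation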)
Outline: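 Read-out: neuron number by high-content imaging of betaIII-tubulin (Alexa Fluor-488) and Hoechst-labelled rat primary cortical cells.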

[17] = CCTE_Mundy_HCI_Cortical_NOG_BPCount: CCTE's Neurite Outgrowth Assay in rat cortical cells for Branch Point Count, Mundy Lab (AID 2284237);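 also: branch points counted about two days after chemical exposure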
Outline: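 Measured 50.33 h after dosing, this morphology endpoint uses rat primary cortical cultures labelled for betaIII-tubulin. Branch points are quantified by high-content imaging, with DMSO as negative control and baseline.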

[18] = CCTE_Mundy_HCI_Cortical_Synap_Neur_Matur_NeuronCount: CCTE's Synaptogenesis and Neurite Maturation Assay in rat cortical cells for Neuron Count, Mundy Lab (AID 2284242; active = hit-call score of the fitted dose curve at least 0.9, where 1 is the maximum;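 as to AC50: hits reduce neuron count versus DMSO baseline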)
Outline: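 Measured at DIV 12: fluorescently labelled neurons (Hoechst nuclei, MAP2) in rat primary cortical cultures, counted by high-content imaging. AraC suppressed glia from DIV 5; DMSO served as negative control.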

[19] = UKN4_HCS_LUHMES_cell_viability: Viability Assessment in the University of Konstanz (UKN) Leist Lab Neurite Outgrowth Assay in human LUHMES cells (UKN4) (AID 2284232)
Outline: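 Measured in replated, 2-day-differentiated LUHMES cells treated 24 h; stained 30 min with H-33342 and calcein-AM before high-content imaging.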

[20] = TAMU_PeakParms_SingleDonor1434_QT: Texas A&M University (TAMU) 1.5-hr Human Induced Pluripotent Stem Cell (iPSC)-derived Cardiomyocytes Calcium (Ca+2) Flux Assay for Cardiotoxicity: QT (decay-rise ratio) (AID 2284235; active = hit-call score of the fitted dose curve at least 0.9, where 1 is the maximum)
Outline: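 Decay/rise ratio of calcium-flux fluorescence scored after 90 min exposure (37C) of donor 1434 iPSC cardiomyocytes to 0.2–100 uM (0.5% DMSO). Beat-cessation and severe-notch points removed; POD is EC05, a 5% rise over DMSO.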

Measured: AC50

Sequence of Tumor necrosis factor (Homo sapiens) (P01375 whole entry, looked up): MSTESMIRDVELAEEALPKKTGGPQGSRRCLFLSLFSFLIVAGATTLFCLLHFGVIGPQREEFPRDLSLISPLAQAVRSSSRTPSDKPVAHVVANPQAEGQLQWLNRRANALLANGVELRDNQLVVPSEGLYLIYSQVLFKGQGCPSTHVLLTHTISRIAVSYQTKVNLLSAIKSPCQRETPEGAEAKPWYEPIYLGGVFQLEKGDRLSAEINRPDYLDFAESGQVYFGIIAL

ClC(Cl)=C(Cl)C(Cl)=C(Cl)Cl
inactive: [1]

O=C(O)C(F)(F)C(F)(F)C(F)(F)C(F)(F)C(F)(F)C(F)(F)F
inactive: [2] | [3] | [4] | [5] | [6] | [7]

CCCCC(CC)CO[N+](=O)[O-] (stereo not given)
inactive: [8] | [9] | [10] | [11] | [12] | [13] | [14]

COP(=S)(OC)Oc1ccc(Sc2ccc(OP(=S)(OC)OC)cc2)cc1
active: [12] 27.4 µM
inactive: [8] | [9] | [10] | [11] | [13] | [14]

CC(=O)OC(c1ccccc1)C(Cl)(Cl)Cl (stereo not given)
inactive: [4] | [6] | [7]

NC(=S)Nc1ccccc1
inactive: [8] | [9] | [10] | [11] | [12] | [13] | [14]

COP(=O)(OC)O/C(=C\Cl)c1cc(Cl)c(Cl)cc1Cl
active: [16] 51.5 µM | [17] 31.1 µM and 23 µM | [2] 12.4 µM and 70.3 µM | [3] 23.3 µM and 89 µM | [18] 51.5 µM
inactive: [15] | [16] | [18]

Nc1ncc([N+](=O)[O-])s1
inactive: [8] | [9] | [10] | [11] | [12] | [13] | [14]

COC(=O)Cc1ccccc1
inactive: [4] | [6] | [7]

COP(=S)(OC)Oc1c(Cl)cc(C)cc1Cl
inactive: [9] | [10] | [11] | [12] | [13] | [14]
active: [8] 10.7 µM

O=C(O)C(F)(F)C(F)(F)C(F)(F)C(F)(F)C(F)(F)C(F)(F)C(F)(F)C(F)(F)C(F)(F)C(F)(F)F
active: [10] 4.85 µM and 4.92 µM | [12] 2.74 µM and 2.55 µM | [13] 5.14 µM and 6.09 µM | [14] 816 nM and 843 nM | [4] 6.52 µM and 5.48 µM | [5] 4.89 µM and 5.89 µM | [6] 3.39 µM | [7] 5.59 µM
inactive: [8] | [9] | [11] | [6]

O=C(OC1CCCCC1)c1ccccc1C(=O)OC1CCCCC1
inactive: [13] | [14]
active: [8] 20.9 µM | [9] 32.1 µM | [10] 20.9 µM | [11] 30.8 µM | [12] 12.5 µM

CCOP(=S)(OCC)Oc1nc(Cl)c(Cl)cc1Cl
active: [19] 231 µM | [16] 9.92 µM and 75.5 µM | [17] 29.8 µM | [2] 7.91 µM and 89.6 µM | [3] 35.5 µM | [18] 82.7 µM and 26.6 µM
inactive: [15] | [1]

CC(C)(C)c1cc(O)ccc1O
inactive: [20]
active: [1] 50 µM

COC(=O)c1sccc1S(=O)(=O)NC(=O)Nc1nc(C)nc(OC)n1
inactive: [8] | [9] | [10] | [11] | [12] | [13] | [14]

Oc1cccc2cccnc12
inactive: [1] | [20]

O=C1C2(Cl)C3(Cl)C4(Cl)C(Cl)(Cl)C5(Cl)C3(Cl)C1(Cl)C5(Cl)C24Cl (stereo not given)
active: [19] 7.53 µM | [15] 3.06 µM | [16] 15 µM | [17] 7.19 µM | [2] 20.1 µM | [3] 23.5 µM
inactive: [18]

C(=NC1CCCCC1)=NC1CCCCC1
active: [8] 6.39 µM | [9] 10.9 µM | [10] 11.8 µM | [11] 13.4 µM | [12] 7.21 µM | [13] 11.9 µM | [14] 12.4 µM

CCCCCCCCC(=O)NCc1ccc(O)c(OC)c1
inactive: [8] | [9] | [10] | [11] | [12] | [13] | [14]

COP(=S)(OC)Oc1ccc(S(=O)(=O)N(C)C)cc1
inactive: [8] | [9] | [10] | [11] | [12] | [13] | [14]

C=C(C)C(=O)[O][Sn]([CH2]CCC)([CH2]CCC)[CH2]CCC
active: [19] 0.181 µM | [15] 0.272 µM | [16] 0.0826 µM | [17] 0.0846 µM | [2] 2.77 µM | [3] 0.335 µM | [18] 0.0547 µM

Oc1c(I)cc(I)cc1I
active: [10] 8.17 µM | [12] 20 µM | [14] 4.34 µM
inactive: [8] | [9] | [11] | [13]

O=C(O)CCC(F)(C(F)(F)F)C(F)(F)F
active: [7] 5.95 µM
inactive: [8] | [9] | [10] | [11] | [12] | [13] | [14] | [4] | [5] | [6] | [7]

ClC1=C(Cl)[C@]2(Cl)[C@H]3[C@H]([C@H]4C=C[C@H]3C4)[C@@]1(Cl)C2(Cl)Cl
active: [8] 24.4 µM | [9] 33.1 µM | [10] 3.97 µM | [11] 27 µM | [12] 8.66 µM
inactive: [13] | [14]
